# Inconclusive results are not listed. A call without a number means that no potency is given here. Calls of active or inactive are those of the source. The call rests on the fitted dose curve; in most records, active means well fitted inhibition curve with a large enough effect in the repeat runs; inconclusive means weak or mixed curves; inactive means no such curve, though single readings can be large or run the other way.
# Target: Cytochrome P450 2C9 (Homo sapiens) (UniProt P11712)
# Experiment: Cytochrome P450 family 2 subfamily C member 9 (CYP2C9) small molecule antagonists: luciferase biochemical (cell-free) qHTS assay (AID 1645842); further: nearly all actives have a fitted effect of over 55% in size
# Conditions: P450-Glo CYP2C9 enzyme assay, luciferin luminescence; series mostly up to 57.4 µM
# Method in brief: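 P450-Glo CYP2C9 system: proluciferin substrate with enzyme in mix containing 0.4% BSA, 10 min at room temperature, then NADPH regeneration solution added and incubated 1 h at 37C. Detection reagent stopped reaction; luminescence read after 20 min as RLU.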
# Potency means the concentration at half of the fitted maximal effect.
# Chain of Cytochrome P450 2C9 (Homo sapiens) (P11712 whole entry, looked up): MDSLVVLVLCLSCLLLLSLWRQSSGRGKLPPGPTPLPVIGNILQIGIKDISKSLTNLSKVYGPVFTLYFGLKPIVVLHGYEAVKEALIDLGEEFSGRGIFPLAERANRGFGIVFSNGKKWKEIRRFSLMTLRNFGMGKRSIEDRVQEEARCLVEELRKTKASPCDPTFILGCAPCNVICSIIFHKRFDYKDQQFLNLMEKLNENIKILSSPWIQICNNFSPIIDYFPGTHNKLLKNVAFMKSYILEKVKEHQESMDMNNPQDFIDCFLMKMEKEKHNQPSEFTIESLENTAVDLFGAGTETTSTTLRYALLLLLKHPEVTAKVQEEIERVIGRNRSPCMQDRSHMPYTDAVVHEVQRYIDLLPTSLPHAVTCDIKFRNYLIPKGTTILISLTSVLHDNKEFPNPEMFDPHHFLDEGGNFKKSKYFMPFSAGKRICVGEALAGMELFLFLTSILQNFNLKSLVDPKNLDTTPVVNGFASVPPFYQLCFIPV
row,Compound,Potency
1,CC1(C)OC(=O)Nc2ccc(Br)cc21,inactive
2,CCOC(=O)[C@H](CCc1ccccc1)N[C@@H](C)C(=O)N(CC(=O)O)C1Cc2ccccc2C1,19.5 µM (active)
3,Cc1nc(C2CCCCC2)c(-c2ccc(S(N)(=O)=O)c(F)c2)o1,2.19 µM (active)
4,c1ccc2occc2c1,inactive
5,CCN1C(=O)c2ccccc2C1Nc1ccc(OCCN2CCCCC2)cc1 (stereo not given),inactive
6,O=C(O)CNC(=O)CNC(=O)CNC(=O)CSC(=O)c1ccccc1,inactive
7,CO/N=C(/C(=O)N[C@@H]1C(=O)N2C(C(=O)[O-])=C(C[n+]3ccn4ncccc43)CS[C@H]12)c1nsc(N)n1,inactive
8,CCOC(=O)C(=O)CCCCCCl,24.2 µM (active)
9,Cc1ccc(/C=N/n2c(-c3ccccc3)csc2=S)cc1,4.36 µM (active)
10,CC(C(=O)O)c1ccc(/C=C2\CCCCC2=O)cc1 (stereo not given),inactive
11,CCCCCCOC(=O)NC(=N)c1ccc(NCc2nc3cc(C(=O)N(CCC(=O)OCC)c4ccccn4)ccc3n2C)cc1,1.38 µM (active)
12,NC(=O)NS(=O)(=O)c1ccc(Cl)cc1,inactive
13,CCOC(=O)c1ccc(NC(=O)CN2CCCCC2)cc1,inactive
14,CCCCC(CC)COC(=O)c1ccccc1C(=O)O (stereo not given),6.26 µM (active)
15,CCOC(=O)NNc1nncc2ccccc12,inactive
16,NS(=O)(=O)c1cc2c(cc1Cl)CN(C1CCCCC1)C2=O,inactive
17,CC(=O)N1CCN(c2ccc(O)cc2)CC1,inactive
18,COc1ccc(OC(=O)N(CC(=O)O)Cc2ccc(OCCc3nc(-c4ccccc4)oc3C)cc2)cc1,17.4 µM (active)
19,Cc1cc(CCCOc2c(C)cc(-c3noc(C(F)(F)F)n3)cc2C)on1,19.5 µM (active)
20,COc1ccc2c(c1)CCCC2=O,inactive

row,Compound,Potency
1,CC1(C)O[C@@H]2C[C@H]3[C@@H]4CCC5=CC(=O)C=C[C@]5(C)[C@@]4(F)[C@@H](O)C[C@]3(C)[C@]2(C(=O)CO)O1,inactive
2,Nc1ccc(C(=O)N2CC3CC(CN(Cc4ccccc4)C3)C2)cc1,inactive
3,N[C@@H](Cc1cc(I)c(O)c(I)c1)C(=O)O,15.5 µM (active)
4,COc1cc(/C=C/C(N)=O)cc(OC)c1OC,inactive
5,CCc1cc2cc(OC)c(OC)cc2c(Cc2ccccc2)n1,15.5 µM (active)
6,CCC(=O)Oc1ccc2c(c1)CC[C@@H]1[C@@H]2CC[C@@]2(C)[C@H]1C[C@@H](OC(=O)CC)[C@@H]2OC(=O)CC,8.71 µM (active)
7,C/C(=N/NC(=O)c1ccncc1)C(=O)O,inactive
8,Nc1c(NC/C=C\COc2cc(CN3CCCCC3)ccn2)c(=O)c1=O,inactive
9,C[C@@H]1C[C@H]2[C@@H]3CCC4=CC(=O)C=C[C@]4(C)[C@@]3(F)[C@@H](O)C[C@]2(C)[C@@]1(O)C(=O)COC(=O)c1ccncc1,2.45 µM (active)
10,COC(=O)c1cc(Cl)c(NC(C)=O)cc1OC,inactive
11,CC(=O)OC/C=C(C)/C=C/C=C(C)/C=C/C1=C(C)CCCC1(C)C,15.5 µM (active)
12,CCOC(=O)N1CCC(n2c(=O)[nH]c3cc(Cl)ccc32)CC1,11 µM (active)
13,CC(CC1c2ccccc2CCc2ccccc21)CN(C)C (stereo not given),inactive
14,COc1ccc(CCC(C)=O)cc1,inactive
15,O=C(NN1CCCC1)NS(=O)(=O)c1ccc(Cl)cc1,inactive
16,CCc1cccc2c(CCO)c[nH]c12,inactive
17,CCC(CN)=C(c1ccccc1)c1ccccc1,11.5 µM (active)
18,CCOCCn1c(C2CCN(CCc3ccc(C(C)(C)C(=O)O)cc3)CC2)nc2ccccc21,inactive
19,O=C1Cc2cc(Cl)ccc2N1,11 µM (active)
20,O=C(O)Cc1ccc(OCCNC[C@H](O)c2ccccc2)cc1,inactive

# — PubChem BioAssay (NCATS)
